Screening data: PubChem, several laboratories
tim23-1 inh = growth inhibitors of tim23-1 mutant yeast, primary screen, luminescence, uHTS; S. cerevisiae tim23-1 growth, BacTiter-Glo luminescence, 24 h; 1.3% of 330,000 active; AID 463212, 2010; inhibition, % at 20 µM;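 active means growth inhibition of the mutant yeast at or above 50%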;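 further: temperature-sensitive mutant grown at 25 °C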
NALP1 inh = NALP1 inflammasome inhibitors in reconstituted yeast, colorimetric, S. cerevisiae, triplicate retest; S. cerevisiae NALP1/ASC/caspase-1 growth, X-gal OD620, 72 h; inhibition, % at 10 µM; 0.61% of 280,000 active; AID 2071, 2009; in the data active means inhibition mostly above about 24%, no sharp cut-off; inactive means mostly below about 32%
PfHsp90 set2 = growth inhibition of PfHsp90-expressing yeast, primary screen, antimalarial PfHsp90 inhibitor project, S. cerevisiae, BacTiter-Glo luminescence, single point, set 2 | BacTiter-Glo ATP, 48 h; yeast lacking PDR1 and PDR3 efflux regulators | inhibition, % at 9.4 µM | 0.32% of 310,000 active | AID 504621, 2011;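 active means every replicate shows inhibition above about 80%, whatever the replicate mean, limit read from the data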
tim10-1 inh = growth inhibitors of tim10-1 mutant yeast, primary screen, luminescence, uHTS; S. cerevisiae tim10-1 ts strain growth, BacTiter-Glo, 24 h; 2.2% of 330,000 active; inhibition, % at 20 µM;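 active means inhibition of at least 40%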;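 further: mutant grown at 25 °C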
TIM10 inh = growth inhibitors of isogenic TIM10 control yeast, primary screen, counter-screen for tim10-1 yeast inhibitor project, luminescence, uHTS; S. cerevisiae TIM10 strain growth, BacTiter-Glo luminescence, 24 h; inhibition, % at 10 µM; 1.4% of 330,000 active; AID 463195, 2010;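 active means inhibition of 40% or more at the single tested concentration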;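 further: wild-type TIM10 isogenic control strain grown at permissive 25 °C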
NLRP3 yeast inh = NALP3 inflammasome inhibitors in reconstituted yeast, primary screen, luminescence, uHTS; AID 2825, 2010; inhibition, % at 10 µM; 0.39% of 330,000 active; Yeast reconstituted NLRP3/ASC/caspase-1, beta-gal luminescence, 24 h;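 active means inhibition of 50% or more; inactive means inhibition below 50%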
tim10-1 conf = growth inhibitors of tim10-1 mutant yeast, confirmation, single concentration, luminescence, S. cerevisiae; shares compounds with tim10-1 inh; S. cerevisiae tim10-1 ts strain growth, BacTiter-Glo, 24 h; inhibition, % at 20 µM; 56% of 7,400 active;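 active means inhibition of yeast growth at or above a set limit in either of two repeat tests at 20 µM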;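 further: tim10-1 mutant grown at permissive 25 °C to find synthetic lethal compounds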
tim10 confirm = growth inhibitors of wild-type TIM10 yeast, confirmation, counter-screen for tim10-1 synthetic lethality project, single concentration, luminescence, S. cerevisiae; S. cerevisiae tim10 strain growth, BacTiter-Glo luminescence, 24 h; shares compounds with TIM10 inh; 63% of 4,600 active; AID 463215, 2010; inhibition, % at 10 µM;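 active means inhibition of yeast growth at or above a set limit in either of two replicates at 10 µM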; further: this counterscreen used the strain with wild-type TIM10
tim23-1 conf = tim23-1 mutant yeast growth inhibitors, confirmation, luminescence, single concentration. S. cerevisiae tim23-1 growth, BacTiter-Glo luminescence, 24 h. shares compounds with tim23-1 inh. 83% of 4,400 active. inhibition, % at 20 µM;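 active means inhibition above about 39% in either of two replicate wells at 20 µM, limit read from the data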;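 further: temperature-sensitive tim23-1 mutant grown at 25 °C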
Numbers stand for hits; - = inactive; . = no result shown. Only some compounds are listed: those with a hit (about 4.2% of all), similar ones and a draw of the others.

SMILES	tim23-1 inh	NALP1 inh	PfHsp90 set2	tim10-1 inh	TIM10 inh	NLRP3 yeast inh	tim10-1 conf	tim23-1 conf	others
CCOC(=O)Cn1c(COc2ccccc2OC)[n+](C)c2ccccc21	-	.	.	-	-	-	.	.
N/C(=N\OC(=O)Cc1cccs1)c1ccc(Br)cc1	-	-	-	-	-	-	.	.
COc1ccc(CNC(=O)c2cccnc2)cc1	-	-	-	-	-	-	.	.
COc1ccc(CCNC(=O)COC(=O)c2ccc(N3CCCC3=O)cc2)cc1	-	-	-	-	-	-	.	.
O=C(COC(=O)C12CC3CC(CC(C3)C1)C2)Nc1ccc(OC(F)F)cc1	59	-	-	44	57	-	-	62	tim10 confirm=46
O=C(O)c1cccc2c1-c1ccc(Cl)cc1C2=O	.	.	-	.	.	.	.	.
COC(=O)N/N=C/c1sc(N2CCCCC2)nc1-c1cccs1	53	-	-	45	-	-	33	47
CC(=O)NC(CCS(C)(=O)=O)C(=O)Nc1cc(Cl)ccc1Cl (centres undefined)	-	-	-	-	-	-	.	.
O=c1c([N+](=O)[O-])c(NCCN2CCCCCC2)c2ccccc2n1-c1ccccc1	-	-	-	-	-	-	.	.
O=C(NN1C(=O)/C(=C\c2cccnc2)SC1=S)c1ccco1	-	-	-	-	-	-	.	.
COC(=O)C(Cc1ccccc1)NC(=O)CCc1c[nH]c2ccccc12 (centres undefined)	-	-	-	-	-	-	.	.
O=C1c2nccnc2C(=O)N1c1ccc(C(F)(F)F)cc1	-	-	-	-	-	-	.	.
CCNC(=S)N/N=C/c1ccc(OCCOc2ccccc2C)cc1	-	-	-	-	-	-	.	.
Cc1cc2cc(C=C(C#N)C#N)c(Cl)nc2cc1C	62	60	-	55	-	-	56	66
N#C/C(=C\c1c(F)cccc1Cl)C(=O)NC1CC1	85	-	-	74	61	-	61	81	tim10 confirm=66
CC1C/C(=C/c2ccccn2)C(=O)/C(=C/c2ccccn2)C1 (centres undefined)	65	-	-	67	67	-	66	82	tim10 confirm=71
COc1ccc(OC)c(C(c2nnnn2C2CCCC2)N2CCc3ccccc3C2)c1 (centres undefined)	52	-	-	42	-	-	38	42
C=C(CC)C(=O)c1ccc(OCC(=O)O)c(Cl)c1Cl	68	78	-	65	54	-	55	89	tim10 confirm=57
COc1ccc(CNC(=O)CN(C(=O)CCC(=O)Nc2ccccn2)c2cccc(C)c2C)cc1	-	-	-	-	-	-	.	.
CN1C(=O)/C(=C\c2cc(N=Nc3ccccc3)ccc2O)SC1=S	62	-	-	42	-	-	-	67
S=C(NCCc1ccc(Cl)cc1)Nc1ccc(Cl)cc1Cl	60	-	-	50	48	-	56	66	tim10 confirm=44
COc1ccc(N2CCN(S(=O)(=O)c3cc4c(cc3C)N(C(C)=O)CCO4)CC2)cc1	-	-	-	-	-	-	.	.
CCCOc1ccc(-c2c(C(=O)N/N=C/c3cccs3)nnn2-c2nonc2N)cc1	-	-	-	-	-	-	.	.
O=C(COc1ccc(Cl)cc1Br)NC(=O)NC1CCCC1	52	.	.	51	-	-	39	63
Clc1ccc(CSc2nncn2-c2ccc3c(c2)OCCO3)cc1	52	-	-	41	-	-	33	47
SMILES	tim23-1 inh	NALP1 inh	PfHsp90 set2	tim10-1 inh	TIM10 inh	NLRP3 yeast inh	tim10-1 conf	tim23-1 conf	others
COC(=O)C1=C[C@@H](C(=O)OC)[C@@H]2C3=C(C(=O)[C@]2(C)NC(=O)c2ccccc2)[C@H](C)n2c(=O)n(-c4ccccc4)c(=O)n2[C@@H]3C1	-	.	-	-	-	-	.	.
COC(=O)CN1C(=O)COc2ccc(S(=O)(=O)NCc3ccccc3)cc21	-	-	-	-	-	-	.	.
COc1ccc(/C=C2\CCc3ccccc3C2=O)cc1O	65	-	-	54	45	-	41	59	tim10 confirm=42
CC(C)(C)N=Cc1c(O)ccc2oc3c(c12)CCCC3	63	-	-	41	-	-	33	64
CC[C@@H](C)[C@@H](C(=O)N1CCNCC1)n1cc(CCC(=O)O)nn1	-	-	-	-	-	-	.	.
O=C(NC1=C(Nc2ccc(Cl)cc2)C(=O)c2ccccc2C1=O)c1ccccc1	-	-	-	-	-	-	.	.
CN(C)C(=O)c1ccc2c(c1[N+](=O)[O-])C(=O)c1ccccc1C2=O	61	-	-	71	69	-	61	58	tim10 confirm=63
CC[n+]1c(/C=C2\C=C(C)CC(C)(C)C2)sc2ccccc21	51	-	-	45	-	-	39	55
CCCCNC(=O)c1ccccc1SCc1c(C)noc1C	-	-	-	-	-	-	.	.
Cc1ccc2c(c1)N(CC(=O)NCCc1ccccc1)C(=O)c1cccnc1O2	-	-	-	-	-	-	.	.
O=C(Nc1nc2c(Br)cccc2s1)C1CC1	80	-	-	46	-	-	36	76
O=C(Cc1ccc(F)cc1)c1ccc(O)cc1O	55	-	-	44	-	-	35	44
CCC(C)(C)n1nnnc1C(c1ccncc1)N1CCC(Cc2ccccc2)CC1 (centres undefined)	-	-	-	-	-	-	.	.
Fc1ccc(CCNC(=S)Nc2ccc(F)c(Cl)c2)cc1	55	-	-	52	41	-	66	75	tim10 confirm=-
Cc1cccc(-n2c(O)c(C=Nc3cccc(O)c3)c3ccccc3c2=O)n1	-	-	-	-	-	-	.	.
COc1cccc(C=O)c1OCCCOc1cccc2cccnc12	65	29	-	45	41	-	33	55	tim10 confirm=34
COc1cccc(C(c2c(C)[nH]n(-c3ccccc3)c2=O)c2c(C)[nH]n(-c3ccccc3)c2=O)c1OC	63	-	-	52	-	-	33	55
CC(C)COc1ccc(C(=O)N2C(=O)c3ccc(N)cc3C2=O)cc1	-	-	-	-	-	-	.	.
